From the supplement of paper PMC11732987, “Enantioselective OTUD7B fragment discovery through chemoproteomics screening and high-throughput optimisation” (Communications Chemistry, 2025)

Columns and labels:
Experiment in all cases: log2 ratio of Biotin-Ahx-Ub-VS probe labelling (fragment/DMSO); higher = less target engagement (more negative = stronger competition), active = hit call of the paper (q ≤ 0.05, log2 ratio ≤ -1)
Conditions in all cases: compound concentration: 200 uM; treatment time: 3 h
[1] = biological target: T1, USP19 (UniProt O94966)
T1 sequence (whole entry): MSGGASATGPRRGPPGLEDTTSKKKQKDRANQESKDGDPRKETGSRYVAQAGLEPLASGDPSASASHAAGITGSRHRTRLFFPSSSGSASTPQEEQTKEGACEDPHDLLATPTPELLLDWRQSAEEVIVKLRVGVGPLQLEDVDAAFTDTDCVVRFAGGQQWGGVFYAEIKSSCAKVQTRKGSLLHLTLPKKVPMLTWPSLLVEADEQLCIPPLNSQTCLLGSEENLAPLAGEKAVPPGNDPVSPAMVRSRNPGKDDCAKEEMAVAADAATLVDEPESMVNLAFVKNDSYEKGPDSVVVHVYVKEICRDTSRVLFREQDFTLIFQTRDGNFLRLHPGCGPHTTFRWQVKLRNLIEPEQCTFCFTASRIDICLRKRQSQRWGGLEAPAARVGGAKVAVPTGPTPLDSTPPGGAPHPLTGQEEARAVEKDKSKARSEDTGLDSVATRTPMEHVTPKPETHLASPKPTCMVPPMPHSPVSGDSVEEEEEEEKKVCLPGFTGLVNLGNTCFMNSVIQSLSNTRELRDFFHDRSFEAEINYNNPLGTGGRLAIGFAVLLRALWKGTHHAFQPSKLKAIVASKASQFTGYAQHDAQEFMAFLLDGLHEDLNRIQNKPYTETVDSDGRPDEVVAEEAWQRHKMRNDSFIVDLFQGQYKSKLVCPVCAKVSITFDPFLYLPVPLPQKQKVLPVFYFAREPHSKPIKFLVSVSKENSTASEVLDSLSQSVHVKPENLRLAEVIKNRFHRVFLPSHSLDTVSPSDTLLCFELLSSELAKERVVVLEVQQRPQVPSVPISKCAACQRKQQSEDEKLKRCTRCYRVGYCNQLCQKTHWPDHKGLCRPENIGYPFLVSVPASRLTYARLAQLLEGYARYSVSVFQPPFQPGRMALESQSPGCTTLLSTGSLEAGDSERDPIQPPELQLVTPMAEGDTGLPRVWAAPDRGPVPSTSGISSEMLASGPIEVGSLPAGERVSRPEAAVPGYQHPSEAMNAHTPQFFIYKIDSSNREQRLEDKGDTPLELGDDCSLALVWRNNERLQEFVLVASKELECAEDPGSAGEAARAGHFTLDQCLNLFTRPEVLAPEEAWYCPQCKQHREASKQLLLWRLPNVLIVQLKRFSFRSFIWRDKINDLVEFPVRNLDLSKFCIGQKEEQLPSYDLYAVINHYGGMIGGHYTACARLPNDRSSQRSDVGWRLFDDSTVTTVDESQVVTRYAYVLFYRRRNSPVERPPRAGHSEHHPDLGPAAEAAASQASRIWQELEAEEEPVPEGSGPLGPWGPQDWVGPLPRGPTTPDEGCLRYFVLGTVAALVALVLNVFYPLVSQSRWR
Procedure, shortened: (§1)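 Labelling with Biotin-Ahx-Ub-VS (0.5 µM final, 1 h) followed a 3 h triplicate treatment of HEK293T lysate (495 µg per sample, Tris/CHAPS/IGEPAL buffer with protease inhibitors) with fragment at 200 µM or vehicle. Labelled DUBs were NeutrAvidin-enriched, digested with LysC and trypsin, and run by diaPASEF LC-MS/MS. The values, average log2 fragment/vehicle ratios by unpaired t-test, come from global-median-normalised Spectronaut label-free quantities. Proteins with ≥2 unique peptides were used.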

[2] = biological target: T2, USP22 (UniProt Q9UPT9)
T2 sequence (whole entry): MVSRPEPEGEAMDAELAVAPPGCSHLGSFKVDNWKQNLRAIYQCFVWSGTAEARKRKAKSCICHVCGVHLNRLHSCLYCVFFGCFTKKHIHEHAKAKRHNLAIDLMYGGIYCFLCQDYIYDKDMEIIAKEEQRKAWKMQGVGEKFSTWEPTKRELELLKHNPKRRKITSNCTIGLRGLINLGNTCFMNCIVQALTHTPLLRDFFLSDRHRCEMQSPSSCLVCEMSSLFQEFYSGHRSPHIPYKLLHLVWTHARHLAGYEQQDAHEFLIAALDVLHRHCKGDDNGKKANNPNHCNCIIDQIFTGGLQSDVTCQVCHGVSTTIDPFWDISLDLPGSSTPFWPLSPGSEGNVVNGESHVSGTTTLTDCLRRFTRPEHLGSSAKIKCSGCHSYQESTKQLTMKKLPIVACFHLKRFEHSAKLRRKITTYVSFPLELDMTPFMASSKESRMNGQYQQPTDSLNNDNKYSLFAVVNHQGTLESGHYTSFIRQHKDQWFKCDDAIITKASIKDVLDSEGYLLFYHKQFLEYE
Procedure, shortened: as §1

[3] = biological target: USP24 (UniProt Q9UPU5)
Chain of USP24 (Q9UPU5 whole entry): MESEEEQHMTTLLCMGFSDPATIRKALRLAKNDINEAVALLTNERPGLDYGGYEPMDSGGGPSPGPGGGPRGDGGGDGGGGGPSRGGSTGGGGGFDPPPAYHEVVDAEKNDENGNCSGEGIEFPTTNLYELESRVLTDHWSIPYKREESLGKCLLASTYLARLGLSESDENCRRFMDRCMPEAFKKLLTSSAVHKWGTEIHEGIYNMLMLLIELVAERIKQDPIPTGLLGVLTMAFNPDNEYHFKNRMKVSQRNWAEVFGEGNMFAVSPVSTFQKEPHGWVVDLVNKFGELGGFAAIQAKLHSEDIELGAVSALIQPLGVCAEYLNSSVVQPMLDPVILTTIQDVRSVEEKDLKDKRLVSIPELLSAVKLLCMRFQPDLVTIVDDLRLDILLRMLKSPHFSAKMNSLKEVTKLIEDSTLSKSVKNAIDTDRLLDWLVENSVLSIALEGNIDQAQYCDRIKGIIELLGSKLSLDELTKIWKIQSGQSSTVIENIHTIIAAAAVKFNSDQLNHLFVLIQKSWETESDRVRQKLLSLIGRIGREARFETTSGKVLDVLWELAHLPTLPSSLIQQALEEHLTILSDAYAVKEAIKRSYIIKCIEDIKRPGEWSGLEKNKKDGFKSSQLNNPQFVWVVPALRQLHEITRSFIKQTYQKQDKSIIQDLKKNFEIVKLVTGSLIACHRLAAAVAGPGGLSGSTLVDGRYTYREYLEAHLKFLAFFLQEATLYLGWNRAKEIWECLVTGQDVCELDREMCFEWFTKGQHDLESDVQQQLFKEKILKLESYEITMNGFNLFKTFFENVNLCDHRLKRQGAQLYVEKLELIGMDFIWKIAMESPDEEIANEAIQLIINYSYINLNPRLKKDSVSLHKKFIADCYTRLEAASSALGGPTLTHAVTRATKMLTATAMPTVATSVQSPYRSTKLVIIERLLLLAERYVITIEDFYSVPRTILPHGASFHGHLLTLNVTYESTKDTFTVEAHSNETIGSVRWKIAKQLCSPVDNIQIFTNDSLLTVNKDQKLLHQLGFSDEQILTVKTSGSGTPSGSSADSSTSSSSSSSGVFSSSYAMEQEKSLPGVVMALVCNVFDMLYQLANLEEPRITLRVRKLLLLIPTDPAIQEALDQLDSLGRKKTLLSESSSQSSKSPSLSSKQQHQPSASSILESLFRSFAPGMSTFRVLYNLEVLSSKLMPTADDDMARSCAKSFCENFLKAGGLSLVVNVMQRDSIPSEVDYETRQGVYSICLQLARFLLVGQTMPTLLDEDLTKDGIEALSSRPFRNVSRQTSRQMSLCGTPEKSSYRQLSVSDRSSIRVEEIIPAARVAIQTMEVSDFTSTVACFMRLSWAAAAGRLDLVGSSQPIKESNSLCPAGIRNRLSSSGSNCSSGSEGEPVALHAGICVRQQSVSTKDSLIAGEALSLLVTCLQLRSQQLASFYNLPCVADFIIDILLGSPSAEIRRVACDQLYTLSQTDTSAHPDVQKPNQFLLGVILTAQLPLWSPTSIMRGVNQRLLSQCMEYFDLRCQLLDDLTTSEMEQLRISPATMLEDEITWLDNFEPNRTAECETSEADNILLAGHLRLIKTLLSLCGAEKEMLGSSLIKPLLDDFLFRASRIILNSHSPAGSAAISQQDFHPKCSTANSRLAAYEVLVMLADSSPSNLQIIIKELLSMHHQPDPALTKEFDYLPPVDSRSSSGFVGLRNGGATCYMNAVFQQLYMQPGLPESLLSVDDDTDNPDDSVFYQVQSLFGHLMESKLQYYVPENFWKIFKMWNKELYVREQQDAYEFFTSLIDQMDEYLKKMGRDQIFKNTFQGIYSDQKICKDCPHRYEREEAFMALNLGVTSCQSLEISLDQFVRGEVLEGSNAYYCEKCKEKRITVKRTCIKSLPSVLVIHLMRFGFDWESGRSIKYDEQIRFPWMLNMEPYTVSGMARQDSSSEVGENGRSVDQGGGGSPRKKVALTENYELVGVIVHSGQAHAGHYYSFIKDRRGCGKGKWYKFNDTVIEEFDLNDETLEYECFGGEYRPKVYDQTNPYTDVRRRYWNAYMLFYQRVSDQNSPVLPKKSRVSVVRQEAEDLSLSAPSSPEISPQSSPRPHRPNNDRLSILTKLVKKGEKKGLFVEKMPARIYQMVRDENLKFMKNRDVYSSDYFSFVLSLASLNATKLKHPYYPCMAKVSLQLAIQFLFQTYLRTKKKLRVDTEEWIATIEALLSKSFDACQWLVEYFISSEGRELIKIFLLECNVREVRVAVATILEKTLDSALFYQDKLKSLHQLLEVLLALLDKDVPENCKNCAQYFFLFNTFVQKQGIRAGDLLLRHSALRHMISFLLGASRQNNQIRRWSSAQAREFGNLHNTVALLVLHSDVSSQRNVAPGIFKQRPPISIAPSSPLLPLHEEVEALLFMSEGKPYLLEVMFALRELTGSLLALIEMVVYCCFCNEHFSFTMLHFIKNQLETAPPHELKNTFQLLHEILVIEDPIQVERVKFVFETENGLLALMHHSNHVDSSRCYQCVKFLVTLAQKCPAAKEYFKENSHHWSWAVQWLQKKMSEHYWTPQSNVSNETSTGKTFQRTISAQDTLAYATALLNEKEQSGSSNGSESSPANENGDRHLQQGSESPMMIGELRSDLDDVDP
Procedure, shortened: as §1

[4] = biological target: T3, USP25 (UniProt Q9UHP3)
T3 sequence (whole entry): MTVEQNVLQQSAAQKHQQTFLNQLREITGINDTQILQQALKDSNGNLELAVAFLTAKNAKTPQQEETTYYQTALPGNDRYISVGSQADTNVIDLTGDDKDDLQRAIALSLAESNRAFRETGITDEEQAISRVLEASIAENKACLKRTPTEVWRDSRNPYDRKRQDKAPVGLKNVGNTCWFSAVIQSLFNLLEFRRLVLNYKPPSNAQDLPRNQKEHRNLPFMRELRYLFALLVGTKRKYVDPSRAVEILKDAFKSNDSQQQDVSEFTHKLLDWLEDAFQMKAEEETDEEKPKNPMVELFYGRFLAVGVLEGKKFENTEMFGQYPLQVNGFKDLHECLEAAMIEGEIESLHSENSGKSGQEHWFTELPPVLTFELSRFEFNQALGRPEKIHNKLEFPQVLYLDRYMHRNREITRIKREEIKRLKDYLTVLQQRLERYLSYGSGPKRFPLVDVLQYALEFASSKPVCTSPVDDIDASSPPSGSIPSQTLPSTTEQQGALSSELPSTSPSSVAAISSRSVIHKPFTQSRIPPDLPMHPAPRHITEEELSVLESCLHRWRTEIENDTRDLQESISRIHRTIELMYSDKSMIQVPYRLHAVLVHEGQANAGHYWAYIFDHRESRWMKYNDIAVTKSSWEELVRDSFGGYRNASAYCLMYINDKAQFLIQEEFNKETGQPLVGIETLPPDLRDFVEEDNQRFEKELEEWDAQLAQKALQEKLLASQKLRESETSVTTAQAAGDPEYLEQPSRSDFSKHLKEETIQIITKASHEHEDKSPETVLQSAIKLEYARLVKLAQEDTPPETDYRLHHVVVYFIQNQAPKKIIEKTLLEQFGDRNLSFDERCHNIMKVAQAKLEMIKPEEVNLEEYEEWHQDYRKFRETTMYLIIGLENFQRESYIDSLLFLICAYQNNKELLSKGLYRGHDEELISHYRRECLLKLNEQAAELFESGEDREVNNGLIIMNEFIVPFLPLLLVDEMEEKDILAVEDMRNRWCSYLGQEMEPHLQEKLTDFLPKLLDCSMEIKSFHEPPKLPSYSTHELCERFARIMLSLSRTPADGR
Procedure, shortened: as §1

[5] = biological target: T4, USP28 (UniProt Q96RU2)
T4 sequence (whole entry): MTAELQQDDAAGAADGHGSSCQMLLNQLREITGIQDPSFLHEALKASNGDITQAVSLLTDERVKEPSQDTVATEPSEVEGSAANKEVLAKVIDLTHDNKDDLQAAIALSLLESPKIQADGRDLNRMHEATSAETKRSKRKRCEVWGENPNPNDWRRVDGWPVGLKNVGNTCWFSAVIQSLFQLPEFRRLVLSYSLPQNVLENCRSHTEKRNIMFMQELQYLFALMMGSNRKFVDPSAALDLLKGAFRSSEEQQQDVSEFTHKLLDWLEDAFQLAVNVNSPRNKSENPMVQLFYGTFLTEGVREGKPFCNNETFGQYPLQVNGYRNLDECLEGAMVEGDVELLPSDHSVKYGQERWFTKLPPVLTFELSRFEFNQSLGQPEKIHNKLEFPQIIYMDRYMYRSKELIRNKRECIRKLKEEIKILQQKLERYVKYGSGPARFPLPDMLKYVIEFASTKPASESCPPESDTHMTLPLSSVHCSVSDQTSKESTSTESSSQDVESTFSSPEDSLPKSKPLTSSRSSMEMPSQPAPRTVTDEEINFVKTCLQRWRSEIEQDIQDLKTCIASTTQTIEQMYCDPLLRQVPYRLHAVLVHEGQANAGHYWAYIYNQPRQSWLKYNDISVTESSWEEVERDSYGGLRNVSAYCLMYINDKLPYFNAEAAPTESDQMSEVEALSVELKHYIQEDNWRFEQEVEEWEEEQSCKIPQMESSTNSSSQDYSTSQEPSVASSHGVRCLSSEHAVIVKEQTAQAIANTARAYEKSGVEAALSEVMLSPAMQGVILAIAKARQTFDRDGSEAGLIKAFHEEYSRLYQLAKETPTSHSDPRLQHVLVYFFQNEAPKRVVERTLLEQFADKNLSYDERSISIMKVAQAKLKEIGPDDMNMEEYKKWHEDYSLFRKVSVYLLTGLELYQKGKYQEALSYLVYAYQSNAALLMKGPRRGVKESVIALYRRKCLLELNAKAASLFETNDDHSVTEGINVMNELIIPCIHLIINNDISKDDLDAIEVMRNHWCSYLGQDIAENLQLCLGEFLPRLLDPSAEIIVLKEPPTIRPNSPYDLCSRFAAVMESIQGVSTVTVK
Procedure, shortened: as §1

Measured: log2 ratio of Biotin-Ahx-Ub-VS probe labelling

Cc1cc(C(=O)NC2CCN(C(=O)CCl)CC2)no1
inactive: [1] -0.0463 | [2] -0.208 | [3] -0.225 | [4] -0.417 | [5] -0.353
